Assay results: PubChem BioAssay (NCI)
The panel holds about 79,000 compounds, 15% with a hit somewhere; the sample as a whole holds those more often. Values without a mark were called inactive. Activity calls are given as the source filed them. No stated cut-off is given here; in the data, active means growth inhibition above about 70%; inactive means the rest.

Assay: NCI Yeast Anticancer Drug Screen. Data for the mec2-1 strain (AID 157)
Details: S. cerevisiae mec2-1 strain, at 50.0 µM, stronger effect = higher value
Method in brief: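 mec2-1 yeast strain, carrying an alteration in DNA damage repair or cell cycle control, was exposed to compounds; growth inhibition was measured relative to vehicle-treated controls.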

SMILES | growth inhibition
CCCCCCCCc1ccc2c3ccccc3c3ccccc3c2c1 | 60.4%
O=C1C(=O)c2ccc(Br)cc2C(O)=C1C(c1ccccc1)c1ccccc1 | 30.5%
CN(C)Cc1ccc2[nH]c3c(c2c1)CCCC3 | 36.6%
COc1ccc(NC(=O)Nc2ccc(Cl)cc2)nn1 | 20.4%
CO/N=C/c1cc(NC(=S)c2ccoc2C)ccc1Cl | 94.2% (active)
O=C(Sc1c(-c2ccccc2)c(=O)n(-c2ccccc2)c(=S)n1-c1ccccc1)c1cccs1 | 73.1% (active)
O=C1/C(=C/c2ccc(F)cc2)CNC/C1=C\c1ccc(F)cc1 | 84.8% (active)
O=c1cc2cccccc-2cc1O | 70% (active)
Oc1c(Br)cc(Br)cc1-c1ccccc1 | 99.5% (active)
C(=[CH]/[Sn]([c]1ccccc1)([c]1ccccc1)[c]1ccccc1)/c1ccccc1 | 98.4% (active)
CCCCCCCCCN1CCNC1=S | -10.4%
O=C1C/C(=C\c2ccccc2)C(=O)c2ccccc2N1 | 41.8%
CN(C)C(=O)Nc1ccc(Cc2ccc(NC(=O)N(C)C)cc2)cc1 | -13.2%
C=C1CC(C)(COc2ccc3c(C)c(Cl)c(=O)oc3c2)OC1=O (stereo not given) | 68.8%
CC[C@@]1(OP(=O)(O)O)C(=O)OCc2c1cc1n(c2=O)Cc2cc3ccccc3nc2-1 | 87.1% (active)
O=S(=O)(Sc1ccccc1)C(c1ccccc1)c1ccccc1 | -1.25%
CCOC(=O)c1c(N)sc2c1CCCCC2 | 45.4%
CCCCCCCCCCCCCCNCCN | 91% (active)
CCCN(CCC)CCNc1ccc(C)c2sc3ccccc3c(=O)c12 | 99.7% (active)
CC1CC2(C)ON=C(c3ccccc3)N2c2ccccc2S1 (stereo not given) | 90% (active)

SMILES | growth inhibition
COc1ccc(N=NN2CCCC2)cc1 | 92.5% (active)
S=C(Nc1ccccc1)NC1CC2C=CC1CC2 (stereo not given) | 7.2%
C=CCOC(=O)C(O)C(CC)CCCCC (stereo not given) | 46%
NC(=O)c1ccccc1C(=O)O | 1.85%
CS(=O)(=O)c1cc(=O)c2ccccc2s1 | 96.6% (active)
O=C([O][Sb]([O]C(=O)C(Cl)(Cl)Cl)([c]1ccccc1)([c]1ccccc1)[c]1ccccc1)C(Cl)(Cl)Cl | 29.2%
CCCCCCCCCCCCCCCCCCOP(=O)([O-])OCC[N+](C)(C)C | 92% (active)
Nc1ccc(SCCCc2c(N)nc(N)nc2N)cc1 | 92.2% (active)
O=C1C=CC(=O)c2c1cc1ccccc1c2O | -10.8%
CCN(CC)CC(O)CNc1ccc(NCC(O)CCl)c2c1C(=O)c1ccccc1C2=O (stereo not given) | -19.1%
N#Cc1c(N)nc2c(N=Nc3ccccc3)c(N)nn2c1Nc1ccccc1 | 16.4%
CC(O)c1c2ccccc2cc2ccccc12 (stereo not given) | 39.3%
Cc1ccccc1NC(=O)C1C(=O)N(c2ccccc2C)C(=O)/C1=N/O (stereo not given) | 2.95%
O=Cc1ccc(-c2nccc3c2[nH]c2ccccc23)o1 | 26.9%
C=CC(C)(CCC=C(C)C)OC(=O)Nc1ccccc1 (stereo not given) | -12.7%
Oc1ccc(-c2nnc(-c3ccc(Cl)cc3Cl)o2)cc1 | 50.8%
C/C=C1\CC(C)(CC)C(C#N)(C#N)C(N)=C1C#N (stereo not given) | 10.5%
Cc1nc(-c2ccccc2)nc2c1nc(C(C)C)n2Nc1ccccc1 | 57.6%
Cc1csc2c1C(=O)c1ccsc1C2=O | 91.5% (active)
COc1cc(Nc2ccc(Oc3ccc(O)cc3)cc2)c2ncccc2c1 | 53.1%

Assay: NCI Yeast Anticancer Drug Screen. Data for the sgs1 mgt1 strain (AID 161);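 further: 0% = growth of cultures given vehicle only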
Details: S. cerevisiae sgs1 mgt1 strain, at 5.0 µM (retest, dose inferred, filed as 0.5), stronger effect = higher value
Method in brief: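 Yeast cells carrying a defined DNA-repair defect were exposed to test compounds. Growth inhibition was measured relative to vehicle-treated controls.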

SMILES | growth inhibition
CCCCCCCCc1ccc2c3ccccc3c3ccccc3c2c1 | -19%
O=C1C(=O)c2ccc(Br)cc2C(O)=C1C(c1ccccc1)c1ccccc1 | 4%
CN(C)Cc1ccc2[nH]c3c(c2c1)CCCC3 | 2%
COc1ccc(NC(=O)Nc2ccc(Cl)cc2)nn1 | -3%
CO/N=C/c1cc(NC(=S)c2ccoc2C)ccc1Cl | 20%
O=C(Sc1c(-c2ccccc2)c(=O)n(-c2ccccc2)c(=S)n1-c1ccccc1)c1cccs1 | 23%
O=C1/C(=C/c2ccc(F)cc2)CNC/C1=C\c1ccc(F)cc1 | -2%
O=c1cc2cccccc-2cc1O | -48%
Oc1c(Br)cc(Br)cc1-c1ccccc1 | 2%
C(=[CH]/[Sn]([c]1ccccc1)([c]1ccccc1)[c]1ccccc1)/c1ccccc1 | 98% (active)
CCCCCCCCCN1CCNC1=S | 6%
O=C1C/C(=C\c2ccccc2)C(=O)c2ccccc2N1 | -9%
CN(C)C(=O)Nc1ccc(Cc2ccc(NC(=O)N(C)C)cc2)cc1 | -13%
C=C1CC(C)(COc2ccc3c(C)c(Cl)c(=O)oc3c2)OC1=O (stereo not given) | -2%
CC[C@@]1(OP(=O)(O)O)C(=O)OCc2c1cc1n(c2=O)Cc2cc3ccccc3nc2-1 | 6%
O=S(=O)(Sc1ccccc1)C(c1ccccc1)c1ccccc1 | 2%
CCOC(=O)c1c(N)sc2c1CCCCC2 | -63%
CCCCCCCCCCCCCCNCCN | 53%
CCCN(CCC)CCNc1ccc(C)c2sc3ccccc3c(=O)c12 | 42%
CC1CC2(C)ON=C(c3ccccc3)N2c2ccccc2S1 (stereo not given) | -24%

SMILES | growth inhibition
COc1ccc(N=NN2CCCC2)cc1 | 45%
S=C(Nc1ccccc1)NC1CC2C=CC1CC2 (stereo not given) | -4%
C=CCOC(=O)C(O)C(CC)CCCCC (stereo not given) | 9%
NC(=O)c1ccccc1C(=O)O | 0%
CS(=O)(=O)c1cc(=O)c2ccccc2s1 | 21%
O=C([O][Sb]([O]C(=O)C(Cl)(Cl)Cl)([c]1ccccc1)([c]1ccccc1)[c]1ccccc1)C(Cl)(Cl)Cl | 10%
CCCCCCCCCCCCCCCCCCOP(=O)([O-])OCC[N+](C)(C)C | -2%
Nc1ccc(SCCCc2c(N)nc(N)nc2N)cc1 | 27%
O=C1C=CC(=O)c2c1cc1ccccc1c2O | 6%
CCN(CC)CC(O)CNc1ccc(NCC(O)CCl)c2c1C(=O)c1ccccc1C2=O (stereo not given) | 98% (active)
N#Cc1c(N)nc2c(N=Nc3ccccc3)c(N)nn2c1Nc1ccccc1 | 19%
CC(O)c1c2ccccc2cc2ccccc12 (stereo not given) | 1%
Cc1ccccc1NC(=O)C1C(=O)N(c2ccccc2C)C(=O)/C1=N/O (stereo not given) | -4%
O=Cc1ccc(-c2nccc3c2[nH]c2ccccc23)o1 | 17%
C=CC(C)(CCC=C(C)C)OC(=O)Nc1ccccc1 (stereo not given) | -10%
Oc1ccc(-c2nnc(-c3ccc(Cl)cc3Cl)o2)cc1 | 0%
C/C=C1\CC(C)(CC)C(C#N)(C#N)C(N)=C1C#N (stereo not given) | 2%
Cc1nc(-c2ccccc2)nc2c1nc(C(C)C)n2Nc1ccccc1 | 0%
Cc1csc2c1C(=O)c1ccsc1C2=O | 72% (active)
COc1cc(Nc2ccc(Oc3ccc(O)cc3)cc2)c2ncccc2c1 | -12%
